In the supplement of paper PMC11732987, “Enantioselective OTUD7B fragment discovery through chemoproteomics screening and high-throughput optimisation” (Communications Chemistry, 2025):

Experiments:
Experiment in all cases: log2 ratio of Biotin-Ahx-Ub-VS probe labelling (fragment/DMSO); higher = less target engagement (more negative = stronger competition), active = hit call of the paper (q ≤ 0.05, log2 ratio ≤ -1)
Settings in all cases: compound concentration: 200 uM; treatment time: 3 h
USP34 = USP34 (UniProt Q70CQ2)
Summary of the method: (§1)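 Labelled DUBs were enriched with NeutrAvidin, digested with LysC and trypsin, and run by diaPASEF LC-MS/MS. The labelling used Biotin-Ahx-Ub-VS at 0.5 µM final for 1 h on HEK293T lysate (495 µg per sample) previously treated in triplicate with fragment at 200 µM or vehicle for 3 h. Values are average log2 fragment/vehicle ratios by unpaired t-test on global-median-normalised Spectronaut quantities of proteins with ≥2 unique peptides.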

USP36 = biological target: T1, USP36 (UniProt Q9P275)
T1 sequence (whole entry): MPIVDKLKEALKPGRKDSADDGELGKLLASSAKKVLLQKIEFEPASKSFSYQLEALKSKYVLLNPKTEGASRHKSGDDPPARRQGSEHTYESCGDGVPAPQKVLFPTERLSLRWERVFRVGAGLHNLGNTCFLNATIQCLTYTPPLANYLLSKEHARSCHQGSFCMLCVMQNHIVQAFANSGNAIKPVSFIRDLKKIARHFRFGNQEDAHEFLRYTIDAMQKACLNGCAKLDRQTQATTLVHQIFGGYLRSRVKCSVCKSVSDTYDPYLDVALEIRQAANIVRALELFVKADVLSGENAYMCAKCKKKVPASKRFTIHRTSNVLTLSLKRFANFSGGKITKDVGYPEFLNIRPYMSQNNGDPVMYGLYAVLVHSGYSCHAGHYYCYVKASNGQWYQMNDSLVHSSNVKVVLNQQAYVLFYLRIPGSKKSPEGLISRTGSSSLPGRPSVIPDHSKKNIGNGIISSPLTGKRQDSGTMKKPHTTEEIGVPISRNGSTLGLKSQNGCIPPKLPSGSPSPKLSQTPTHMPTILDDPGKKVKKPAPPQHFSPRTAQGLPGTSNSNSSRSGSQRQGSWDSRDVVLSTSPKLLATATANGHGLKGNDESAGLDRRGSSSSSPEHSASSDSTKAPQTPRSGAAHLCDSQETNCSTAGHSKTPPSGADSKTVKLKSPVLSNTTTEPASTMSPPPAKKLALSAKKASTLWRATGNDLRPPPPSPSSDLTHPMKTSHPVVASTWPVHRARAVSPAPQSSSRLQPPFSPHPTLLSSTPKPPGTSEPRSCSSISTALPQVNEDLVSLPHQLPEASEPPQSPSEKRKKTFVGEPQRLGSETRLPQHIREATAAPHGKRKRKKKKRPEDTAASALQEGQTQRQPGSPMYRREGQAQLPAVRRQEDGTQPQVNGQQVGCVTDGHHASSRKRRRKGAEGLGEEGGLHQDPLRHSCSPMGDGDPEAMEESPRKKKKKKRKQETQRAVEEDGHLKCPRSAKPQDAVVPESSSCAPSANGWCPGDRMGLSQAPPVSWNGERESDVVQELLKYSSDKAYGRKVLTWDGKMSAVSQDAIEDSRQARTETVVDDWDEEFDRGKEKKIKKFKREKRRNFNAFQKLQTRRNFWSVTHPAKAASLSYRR
Summary of the method: as §1

USP38 = biological target: T2, USP38 (UniProt Q8NB14)
T2 sequence (whole entry): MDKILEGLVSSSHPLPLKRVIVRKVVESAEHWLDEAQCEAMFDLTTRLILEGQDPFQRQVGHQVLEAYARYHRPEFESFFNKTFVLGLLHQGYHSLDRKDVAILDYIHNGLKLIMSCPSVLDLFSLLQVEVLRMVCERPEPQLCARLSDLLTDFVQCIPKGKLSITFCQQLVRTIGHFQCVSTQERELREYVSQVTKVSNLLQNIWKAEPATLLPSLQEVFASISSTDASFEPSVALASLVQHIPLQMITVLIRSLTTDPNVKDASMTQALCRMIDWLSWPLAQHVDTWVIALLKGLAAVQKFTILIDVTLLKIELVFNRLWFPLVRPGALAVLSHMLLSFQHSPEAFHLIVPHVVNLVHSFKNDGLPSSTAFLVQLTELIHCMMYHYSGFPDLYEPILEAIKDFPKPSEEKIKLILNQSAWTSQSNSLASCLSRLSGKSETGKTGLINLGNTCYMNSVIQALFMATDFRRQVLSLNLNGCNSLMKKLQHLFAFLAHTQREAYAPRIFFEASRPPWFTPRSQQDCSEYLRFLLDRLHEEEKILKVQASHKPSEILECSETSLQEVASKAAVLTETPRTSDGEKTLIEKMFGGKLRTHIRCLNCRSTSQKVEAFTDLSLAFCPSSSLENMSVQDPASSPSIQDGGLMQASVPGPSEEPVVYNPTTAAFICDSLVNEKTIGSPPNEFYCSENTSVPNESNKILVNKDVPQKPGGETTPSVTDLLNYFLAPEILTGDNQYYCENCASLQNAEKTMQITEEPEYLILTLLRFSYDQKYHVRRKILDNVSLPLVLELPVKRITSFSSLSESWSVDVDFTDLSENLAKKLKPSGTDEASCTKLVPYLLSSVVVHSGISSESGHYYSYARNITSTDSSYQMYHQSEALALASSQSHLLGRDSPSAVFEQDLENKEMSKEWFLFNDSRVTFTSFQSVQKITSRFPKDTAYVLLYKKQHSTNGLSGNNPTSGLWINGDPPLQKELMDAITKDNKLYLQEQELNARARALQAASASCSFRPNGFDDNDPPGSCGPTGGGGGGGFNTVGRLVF
Summary of the method: as §1

USP39 = biological target: T3, USP39 (UniProt Q53GS9)
T3 sequence (whole entry): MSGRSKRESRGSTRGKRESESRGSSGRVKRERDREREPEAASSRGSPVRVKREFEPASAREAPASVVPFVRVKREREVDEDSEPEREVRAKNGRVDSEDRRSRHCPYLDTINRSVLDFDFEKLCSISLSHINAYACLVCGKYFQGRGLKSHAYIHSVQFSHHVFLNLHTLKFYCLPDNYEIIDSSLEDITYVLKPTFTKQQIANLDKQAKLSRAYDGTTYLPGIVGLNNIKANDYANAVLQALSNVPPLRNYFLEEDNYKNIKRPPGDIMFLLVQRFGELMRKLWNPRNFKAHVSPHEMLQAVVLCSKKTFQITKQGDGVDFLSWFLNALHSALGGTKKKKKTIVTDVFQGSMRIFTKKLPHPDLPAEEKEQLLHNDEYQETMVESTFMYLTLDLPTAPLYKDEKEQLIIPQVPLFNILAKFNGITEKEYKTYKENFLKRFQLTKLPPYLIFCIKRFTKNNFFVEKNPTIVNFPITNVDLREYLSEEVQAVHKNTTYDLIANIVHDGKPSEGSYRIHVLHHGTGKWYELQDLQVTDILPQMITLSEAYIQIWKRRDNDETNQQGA
Summary of the method: as §1

USP4 = biological target: T4, USP4 (UniProt Q13107)
T4 sequence (whole entry): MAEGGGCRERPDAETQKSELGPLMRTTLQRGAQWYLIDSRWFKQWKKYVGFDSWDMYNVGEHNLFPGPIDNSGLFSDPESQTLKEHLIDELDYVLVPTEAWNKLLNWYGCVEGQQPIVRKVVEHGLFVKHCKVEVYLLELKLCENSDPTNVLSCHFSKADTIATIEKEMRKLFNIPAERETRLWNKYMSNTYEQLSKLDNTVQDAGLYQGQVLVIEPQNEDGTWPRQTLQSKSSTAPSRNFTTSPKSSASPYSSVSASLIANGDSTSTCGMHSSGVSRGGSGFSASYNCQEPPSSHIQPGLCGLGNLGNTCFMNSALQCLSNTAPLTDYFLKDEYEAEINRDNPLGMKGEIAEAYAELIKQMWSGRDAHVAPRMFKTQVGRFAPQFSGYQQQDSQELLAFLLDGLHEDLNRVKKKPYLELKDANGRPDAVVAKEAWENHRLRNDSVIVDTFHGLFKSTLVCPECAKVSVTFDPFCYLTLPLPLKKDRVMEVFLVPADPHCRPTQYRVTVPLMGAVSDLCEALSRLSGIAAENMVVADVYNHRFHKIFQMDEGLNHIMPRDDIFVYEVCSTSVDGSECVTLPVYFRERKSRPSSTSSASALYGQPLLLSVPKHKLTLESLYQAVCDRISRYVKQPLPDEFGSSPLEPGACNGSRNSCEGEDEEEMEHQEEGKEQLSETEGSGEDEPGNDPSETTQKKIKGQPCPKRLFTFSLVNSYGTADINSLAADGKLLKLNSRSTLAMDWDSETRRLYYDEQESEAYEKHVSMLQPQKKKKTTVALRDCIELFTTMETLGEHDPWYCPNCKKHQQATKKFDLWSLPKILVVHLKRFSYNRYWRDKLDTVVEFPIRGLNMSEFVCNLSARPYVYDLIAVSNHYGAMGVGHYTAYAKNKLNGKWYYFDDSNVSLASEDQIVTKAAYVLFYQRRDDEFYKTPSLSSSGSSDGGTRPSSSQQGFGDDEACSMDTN
Summary of the method: as §1

Measured: log2 ratio of Biotin-Ahx-Ub-VS probe labelling

Chain of USP34 (Q70CQ2 whole entry, the tested form may be a part): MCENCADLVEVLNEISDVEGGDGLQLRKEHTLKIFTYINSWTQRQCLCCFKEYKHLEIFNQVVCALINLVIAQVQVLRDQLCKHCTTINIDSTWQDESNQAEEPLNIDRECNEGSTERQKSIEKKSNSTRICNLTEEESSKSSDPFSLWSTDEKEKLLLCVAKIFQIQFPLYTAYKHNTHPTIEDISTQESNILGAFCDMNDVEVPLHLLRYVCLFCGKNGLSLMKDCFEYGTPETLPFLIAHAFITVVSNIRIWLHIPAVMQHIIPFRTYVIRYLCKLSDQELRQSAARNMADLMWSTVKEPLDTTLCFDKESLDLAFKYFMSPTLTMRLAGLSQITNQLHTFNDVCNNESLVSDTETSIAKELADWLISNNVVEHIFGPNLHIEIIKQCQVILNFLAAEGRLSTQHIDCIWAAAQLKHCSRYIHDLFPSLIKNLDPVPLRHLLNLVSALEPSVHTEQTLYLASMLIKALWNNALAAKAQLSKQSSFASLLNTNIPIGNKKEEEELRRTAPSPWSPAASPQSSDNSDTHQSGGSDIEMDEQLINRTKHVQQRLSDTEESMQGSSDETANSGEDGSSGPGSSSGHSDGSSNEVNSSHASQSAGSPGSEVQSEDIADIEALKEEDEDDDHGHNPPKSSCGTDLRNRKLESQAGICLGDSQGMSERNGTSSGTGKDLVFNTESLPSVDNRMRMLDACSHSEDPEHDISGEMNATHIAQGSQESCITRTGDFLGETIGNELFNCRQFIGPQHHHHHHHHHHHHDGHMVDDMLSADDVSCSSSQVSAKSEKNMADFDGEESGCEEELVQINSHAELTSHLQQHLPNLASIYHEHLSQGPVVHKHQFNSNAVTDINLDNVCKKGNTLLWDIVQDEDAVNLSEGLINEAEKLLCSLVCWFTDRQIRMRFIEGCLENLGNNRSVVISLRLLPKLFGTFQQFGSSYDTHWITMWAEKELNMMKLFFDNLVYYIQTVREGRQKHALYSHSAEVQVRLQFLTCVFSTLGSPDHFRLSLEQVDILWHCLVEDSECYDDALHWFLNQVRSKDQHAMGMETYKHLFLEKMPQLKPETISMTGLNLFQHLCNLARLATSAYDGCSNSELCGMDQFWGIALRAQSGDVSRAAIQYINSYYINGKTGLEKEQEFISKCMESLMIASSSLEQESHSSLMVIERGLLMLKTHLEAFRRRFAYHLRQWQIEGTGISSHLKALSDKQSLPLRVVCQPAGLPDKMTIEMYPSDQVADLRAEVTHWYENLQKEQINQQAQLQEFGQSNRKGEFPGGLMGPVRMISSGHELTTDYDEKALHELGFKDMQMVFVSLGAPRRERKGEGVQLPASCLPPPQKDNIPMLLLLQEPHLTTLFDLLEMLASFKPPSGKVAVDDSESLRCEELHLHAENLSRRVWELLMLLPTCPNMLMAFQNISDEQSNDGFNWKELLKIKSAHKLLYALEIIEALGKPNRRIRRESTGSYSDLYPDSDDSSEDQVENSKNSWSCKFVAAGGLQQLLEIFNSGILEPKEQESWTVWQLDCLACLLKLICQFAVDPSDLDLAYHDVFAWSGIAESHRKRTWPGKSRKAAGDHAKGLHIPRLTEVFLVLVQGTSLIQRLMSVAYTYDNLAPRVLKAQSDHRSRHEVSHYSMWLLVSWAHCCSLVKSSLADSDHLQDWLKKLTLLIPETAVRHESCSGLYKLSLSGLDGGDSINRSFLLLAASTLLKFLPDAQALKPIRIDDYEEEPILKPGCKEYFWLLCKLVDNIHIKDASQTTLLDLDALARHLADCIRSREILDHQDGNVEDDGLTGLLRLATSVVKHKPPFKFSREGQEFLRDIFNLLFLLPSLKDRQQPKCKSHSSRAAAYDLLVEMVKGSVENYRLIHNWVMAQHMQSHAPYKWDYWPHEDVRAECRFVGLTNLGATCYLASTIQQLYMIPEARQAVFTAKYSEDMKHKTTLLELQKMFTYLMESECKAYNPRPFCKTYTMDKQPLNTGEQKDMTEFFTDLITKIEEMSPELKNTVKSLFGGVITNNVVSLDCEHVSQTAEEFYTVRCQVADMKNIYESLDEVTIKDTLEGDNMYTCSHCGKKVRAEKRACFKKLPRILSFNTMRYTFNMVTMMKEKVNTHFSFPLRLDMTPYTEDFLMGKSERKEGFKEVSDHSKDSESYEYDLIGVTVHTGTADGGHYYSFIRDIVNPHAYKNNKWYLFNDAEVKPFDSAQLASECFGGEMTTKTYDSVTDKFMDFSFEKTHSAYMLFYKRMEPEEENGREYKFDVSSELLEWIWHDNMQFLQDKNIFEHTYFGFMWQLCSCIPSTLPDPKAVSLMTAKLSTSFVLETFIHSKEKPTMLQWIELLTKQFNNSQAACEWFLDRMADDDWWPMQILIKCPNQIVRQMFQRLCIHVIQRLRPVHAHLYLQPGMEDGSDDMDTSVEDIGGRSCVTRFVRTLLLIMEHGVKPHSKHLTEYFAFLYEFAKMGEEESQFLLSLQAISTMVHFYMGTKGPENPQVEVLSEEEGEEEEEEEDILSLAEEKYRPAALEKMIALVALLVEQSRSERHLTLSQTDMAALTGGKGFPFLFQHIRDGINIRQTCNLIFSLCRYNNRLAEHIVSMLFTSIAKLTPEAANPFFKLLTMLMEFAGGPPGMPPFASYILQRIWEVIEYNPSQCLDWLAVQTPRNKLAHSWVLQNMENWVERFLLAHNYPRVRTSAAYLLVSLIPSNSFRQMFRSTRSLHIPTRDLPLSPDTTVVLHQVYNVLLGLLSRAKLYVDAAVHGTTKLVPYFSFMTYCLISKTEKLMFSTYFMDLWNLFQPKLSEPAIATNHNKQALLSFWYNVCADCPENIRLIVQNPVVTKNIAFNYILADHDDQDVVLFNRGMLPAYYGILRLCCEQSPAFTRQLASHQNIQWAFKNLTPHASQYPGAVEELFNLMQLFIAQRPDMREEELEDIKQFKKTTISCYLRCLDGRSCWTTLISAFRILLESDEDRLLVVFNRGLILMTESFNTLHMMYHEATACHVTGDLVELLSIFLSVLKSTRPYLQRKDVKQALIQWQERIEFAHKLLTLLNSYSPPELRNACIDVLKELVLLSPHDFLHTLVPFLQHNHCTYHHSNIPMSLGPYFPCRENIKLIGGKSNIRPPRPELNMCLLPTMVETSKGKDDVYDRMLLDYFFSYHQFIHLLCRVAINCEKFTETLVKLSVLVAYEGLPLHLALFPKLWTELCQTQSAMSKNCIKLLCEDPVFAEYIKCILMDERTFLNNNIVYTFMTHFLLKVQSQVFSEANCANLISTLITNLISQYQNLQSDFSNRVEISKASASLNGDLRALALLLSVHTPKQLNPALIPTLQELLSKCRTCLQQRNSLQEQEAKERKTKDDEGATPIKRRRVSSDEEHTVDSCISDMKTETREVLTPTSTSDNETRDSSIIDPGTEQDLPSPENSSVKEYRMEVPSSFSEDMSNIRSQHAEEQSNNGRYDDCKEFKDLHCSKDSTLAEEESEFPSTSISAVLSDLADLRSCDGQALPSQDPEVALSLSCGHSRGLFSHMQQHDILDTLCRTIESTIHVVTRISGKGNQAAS

Cc1ccc(N(C(=O)CCl)C2C=CS(=O)(=O)C2)cc1 (stereo not given)
inactive: USP34 -0.0862 | USP36 -0.145 | USP38 0.105 | USP39 0.107 | USP4 0.0944
